In assay [1] the test system is Vero E6 infected with SARS-CoV-2. The assay is described as follows: morphology score (similarity to uninfected cells); higher = more like uninfected cells. The following applies: 24 h.
Assay [2] shares this test system. The assay is described as follows: SARS-CoV-2 infection rate relative to infected DMSO; higher = more infection, active = 60 or less. The following applies: 24 h.

In assay [1], `COc1cc(N)c(Cl)cc1C(=O)NC1CCN(Cc2ccccc2)CC1` [clebopride] (10 µM) displayed a morphology score of -0.0118. Moreover, in assay [2], the SARS-CoV-2 infection rate was 110% (inactive).

In turn, `O=C(O)CCCCCCNC1c2ccccc2CCc2ccccc21` [amineptine] (10 µM) yielded a morphology score in assay [1] of 0.118. Besides, in assay [2], the SARS-CoV-2 infection rate is 105% (inactive).

Regarding `CCN(CC)CCOc1ccc(Nc2ncc3cc(-c4c(Cl)cccc4Cl)c(=O)n(C)c3n2)cc1` (10 µM), the morphology score in assay [1] is -0.126. In assay [2], the SARS-CoV-2 infection rate was 123% (inactive).

In the case of `CCC(C)(C)c1ccc(CC(C)CN2C[C@@H](C)O[C@@H](C)C2)cc1` (some centres undefined) [amorolfine] (10 µM), in assay [1], the morphology score stood at 0.198. Further, in assay [2], the SARS-CoV-2 infection rate was 93% (inactive).

The compound `Cc1cccc(C)c1NC(=O)CN1CCCCCC1` [pincainide] (10 µM) registered a morphology score in assay [1] of 0.00868. Further, the SARS-CoV-2 infection rate in assay [2] was 106% (inactive).

Take `Clc1ccc(N/N=C(\c2ccccc2)c2ccccn2)nc1` (10 µM): the morphology score in assay [1] is 0.0534. In addition, the SARS-CoV-2 infection rate in assay [2] is 103% (inactive).

In assay [1], `CCOC(=O)c1ccccc1OC(=O)CCCCCCCC(=O)Oc1ccccc1C(=O)OCC` (10 µM) had a morphology score of 0.166. Besides, the SARS-CoV-2 infection rate in assay [2] was 100% (inactive).

As to `O=C(O)CCC(=O)C(=O)O` [2-oxoglutaric-acid] (10 µM), the morphology score in assay [1] is -0.135. For the same compound, in assay [2], the SARS-CoV-2 infection rate is 110% (inactive).

In assay [1], `FC(F)(F)c1ccc(N2CCNCC2)nc1Cl` (10 µM) yielded a morphology score of 0.273. In assay [2], the SARS-CoV-2 infection rate was 89.5% (inactive).

For the compound `O=C(O)c1c2ccccc2cc2ccccc12` [9-anthracenecarboxylic-acid] (10 µM), in assay [1], the morphology score was determined as 0.252. The SARS-CoV-2 infection rate in assay [2] is 89.5% (inactive).

Compound `COc1cc(C(=O)NC2CCCNC2)cc(OC)c1OC` (centres undefined) [troxipide] (10 µM) came in with a morphology score in assay [1] of -0.014. Besides, the SARS-CoV-2 infection rate in assay [2] is 120% (inactive).

In assay [1], `N=C(N)Nc1ccc(Cl)cc1` [4-chlorophenylguanidine] (10 µM) gave a morphology score of -0.231. Moreover, in assay [2], the SARS-CoV-2 infection rate is 114% (inactive).

On to `CCCN(CCC)[C@H]1CCc2cccc(O)c2C1` [8-hydroxy-DPAT] (10 µM), for which, in assay [1], the morphology score stood at 0.0607. Also, in assay [2], the SARS-CoV-2 infection rate was 98.5% (inactive).

On to `CC[C@@H](C(N)=O)N1CCCC1=O` [levetiracetam] (10 µM), for which the morphology score in assay [1] came out at 0.0141. Also, in assay [2], the SARS-CoV-2 infection rate was 109% (inactive).

Compound `Cc1c(CN2CCN(C(=O)[C@H](C)O)CC2)sc2c(N3CCOCC3)nc(-c3cnc(N)nc3)nc12` (10 µM) registered a morphology score in assay [1] of -0.0562. Moreover, the SARS-CoV-2 infection rate in assay [2] is 113% (inactive).

On to `CCC[C@@H]1C[C@@H](C(=O)N[C@@H]([C@H]2O[C@H](SC)[C@H](OP(=O)(O)O)[C@@H](O)[C@H]2O)[C@H](C)Cl)N(C)C1` [Clindamycin phosphate] (10 µM), for which the morphology score in assay [1] is -0.0234. In addition, the SARS-CoV-2 infection rate in assay [2] was 107% (inactive).

As to `COc1ccccc1N1CCN(CCCCNC(=O)c2ccc3ccccc3c2)CC1` (10 µM), the morphology score in assay [1] was -0.00528. In assay [2], the SARS-CoV-2 infection rate is 94.5% (inactive).

In the case of `CC(C)(COP(=O)(O)OP(=O)(O)OC[C@H]1O[C@@H](n2cnc3c(N)ncnc32)[C@H](O)[C@@H]1OP(=O)(O)O)[C@@H](O)C(=O)NCCC(=O)NCCS` [coenzyme-A] (10 µM), the morphology score in assay [1] was determined as 0.0234. Also, the SARS-CoV-2 infection rate in assay [2] was 102% (inactive).

Turning to `FC(F)(F)c1ccc(/C=C/c2nc(COc3ccc(CCCCn4ccnn4)cc3)co2)cc1` [mubritinib] (10 µM), in assay [1], the morphology score is -0.0917. Besides, the SARS-CoV-2 infection rate in assay [2] was 96% (inactive).

Take `CCOC(=O)Nc1ccc2c(c1)N(C(=O)CN(C)C)c1ccccc1CC2` [tiracizine] (10 µM): the morphology score in assay [1] was -0.162. Moreover, in assay [2], the SARS-CoV-2 infection rate is 111% (inactive).

Turning to `Cc1cccc(C)c1OCC(=O)N[C@@H](Cc1ccccc1)[C@@H](O)C[C@H](Cc1ccccc1)NC(=O)[C@H](C(C)C)N1CCCNC1=O` [Lopinavir] (10 µM), in assay [1], the morphology score was found to be 0.184. Further, in assay [2], the SARS-CoV-2 infection rate is 82% (inactive).

On to `CN(Cc1ccccc1)C(=O)[C@H](Cc1ccc2ccccc2c1)NC(=O)[C@@H]1C[C@@H](O)CN1C(=O)c1cn(C)c2ccccc12` (10 µM), for which, in assay [1], the morphology score was 0.179. Moreover, in assay [2], the SARS-CoV-2 infection rate is 104% (inactive).

Compound `CCCCCCCCCCCCCCCCCCOP(=O)([O-])OC1CC[N+](C)(C)CC1` [perifosine] (10 µM) showed a morphology score in assay [1] of 0.116. The SARS-CoV-2 infection rate in assay [2] is 104% (inactive).

For `CCn1c(=O)[nH]c2ccccc21` (10 µM), in assay [1], the morphology score was found to be 0.182. The SARS-CoV-2 infection rate in assay [2] was 92.5% (inactive).

In turn, `CCN(CC)C(=O)Nc1ccc(OCC(O)CNC(C)(C)C)c(C(C)=O)c1` (centres undefined) [celiprolol] (10 µM) showed a morphology score in assay [1] of 0.118. In addition, the SARS-CoV-2 infection rate in assay [2] was 96.5% (inactive).

`COc1c(-c2ccc3cc(NS(C)(=O)=O)ccc3c2)cc(-n2ccc(=O)[nH]c2=O)cc1C(C)(C)C` [dasabuvir] (10 µM) displayed a morphology score in assay [1] of 0.123. Besides, the SARS-CoV-2 infection rate in assay [2] was 106% (inactive).

For `Cn1c(=O)cc(N2CCC[C@@H](N)C2)n(Cc2cc(F)ccc2C#N)c1=O` [trelagliptin] (10 µM), in assay [1], the morphology score turned out to be 0.194. In addition, the SARS-CoV-2 infection rate in assay [2] is 99% (inactive).

In assay [1], `CC1Oc2cc(cnc2N)-c2c(nn(C)c2C#N)CN(C)C(=O)c2ccc(F)cc21` (centres undefined) (0.833333 µM) gave a morphology score of 0.32. In addition, the SARS-CoV-2 infection rate in assay [2] is 81.5% (inactive).

Consider `COC(=O)Nc1nc2cc(C(=O)c3ccc(F)cc3)ccc2[nH]1` [flubendazole] (10 µM), for which the morphology score in assay [1] was determined as 0.13. Further, in assay [2], the SARS-CoV-2 infection rate is 98% (inactive).

Compound `Cc1cc(-c2nncc3c(C(C)(C)C)c(OCc4ncnn4C)nn23)no1` (10 µM) returned a morphology score in assay [1] of 0.149. The SARS-CoV-2 infection rate in assay [2] was 95% (inactive).

Take `Oc1cc2c(cc1O)[C@@H]1c3ccc(O)c(O)c3OC[C@]1(O)C2` [hematoxylin] (10 µM): the morphology score in assay [1] is -0.0601. The SARS-CoV-2 infection rate in assay [2] is 114% (inactive).

In assay [1], `C[C@]12CC[C@H](O)C[C@H]1CC[C@@H]1[C@@H]2CC[C@]2(C)[C@@H](c3ccc(=O)oc3)C[C@H]3O[C@]132` [resibufogenin] (10 µM) had a morphology score of -0.241. For the same compound, in assay [2], the SARS-CoV-2 infection rate was 110% (inactive).

The record behind these values is the supplement of paper PMC13380429.
